Test results published in the supplement of paper PMC10105736.
Unmarked numbers belong to inactive results.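 The calls were made as follows: active = MAPPIT score above the 99th percentile of random reference set scores in the same batch; inactive = at or below it.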

What was measured:
Experiment in all cases: MAPPIT interaction score (arbitrary units); higher = stronger binary interaction signal, active = hit call of the paper
Snap29 = conditions: MAPPIT configuration: N-C; pair source set: Lit-BM-16
Su(var)2-10 = conditions: MAPPIT configuration: N-N; pair source set: DPIM
Sxl = conditions: MAPPIT configuration: N-N; pair source set: Lit-BM-16
Sod3 = target: Sod3
Swt1 = conditions: MAPPIT configuration: N-N; pair source set: Finley_Y2H
Ssrp = conditions: MAPPIT configuration: N-C; pair source set: Lit-BM-16
Sms = conditions: MAPPIT configuration: N-N; pair source set: Finley_Y2H
SmydA-8 = conditions: MAPPIT configuration: N-N; pair source set: screen_2
Slh = conditions: MAPPIT configuration: N-N; pair source set: Finley_Y2H
Smn = conditions: MAPPIT configuration: N-C; pair source set: Lit-BM-16
Snapin = conditions: MAPPIT configuration: N-N; pair source set: Lit-BM-16
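Also: HEK293T cells with Epo stimulation, STAT-responsive firefly luciferase reporter, fold induction versus unstimulated cells divided by the larger fold induction of two negative controls lacking either bait or prey.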

B1: Syx4 (protein)
chain: MGKDRLPELLQRSLSTNSSNSSSNGSLLLNVYSGTTEFIIGNTGGNNNSYSVVSQNSHSCSNNNSSTEPKDRSSSKMTQYGSNVDDILNPYTEIRQQLAQIAANLETMNRMAQTVNLRTFNENEMDELHNKNLRLGNQLMTRFNDFKANLPAENDYSLEARMKRTLFYGLHQTFINLWHKNELFLQNYETKVKKNLRLHTKIINSEASEQEIELLIENKTTKLFVDNFLQETEKERQTLREMMDRFNELRRLEKSIEEVHALFMRIQTLVMEQSEVIQRVEFHAQQATLHVDKGADELDQAEQHQKKARKKKIMLIVILAAVLLVLLLVGIYL
MAPPIT interaction score (Snap29): 3.12

B2: Calr (protein)
chain: MMWCKTVIVLLATVGFISAEVYLKENFDNENWEDTWIYSKHPGKEFGKFVLTPGTFYNDAEADKGIQTSQDARFYAASRKFDGFSNEDKPLVVQFSVKHEQNIDCGGGYVKLFDCSLDQTDMHGESPYEIMFGPDICGPGTKKVHVIFSYKGKNHLISKDIRCKDDVYTHFYTLIVRPDNTYEVLIDNEKVESGNLEDDWDFLAPKKIKDPTATKPEDWDDRATIPDPDDKKPEDWDKPEHIPDPDATKPEDWDDEMDGEWEPPMIDNPEFKGEWQPKQLDNPNYKGAWEHPEIANPEYVPDDKLYLRKEICTLGFDLWQVKSGTIFDNVLITDDVELAAKAAAEVKNTQAGEKKMKEAQDEVQRKKDEEEAKKASDKDDEDEDDDDEEKDDESKQDKDQSEHDEL
MAPPIT interaction score (Su(var)2-10): 1.1

B3: Unr (protein)
chain: MNTQSKVYRTGEEIYDNLPCDSYFNMNAIRNLGIPTTFPTIGTFTLDSTTLGLQPQGQGPSPQQQQHQQQQQQQQQQHQQNMHHHQHQQQHMQQQQQQQQHQQQHQQQQHQQQQQHQQQQQQQQQHPTIGMFDANEVNDVIQNPPQIGVFQSNSVLTNGAGSGSSIFGSQSSNSSAAAADPSQTTRETGIIEKLLHSYGFIQCCERQARLFFHFSQFSGNIDHLKIGDPVEFEMTYDRRTGKPIASQVSKIAPEVVLSEERVTGTVTTELRTDSANNVLNSSETTGRISYENRGECFFLPYTKDDVEGNVNLRAGDKVSFQIATNQRGNLGACHIRLENPAQPVKYRGVVCSMKESFGFIERADVVKEIFFHFSEAEGNVELRPGDDVEFTIQTRSSASVPPQGREFACNITRLAPGSVIFEDVDSTVYKGQVLKSLDRNNPVRQNNDPLPGRIRYRALDYSEVEVPFGDKDQKGDFTLRHGDWVQFLLATDRRDQLQRATSIALLDETFKVSGEKREQGTIASLKEGFGFLRCVERQARLFFHFTEVLDTSREIDINDEVEFTVIQEPGLAYNNSRLQAIRIKHLPPNSVQFETLVASNIEGCVTREAPKSPIKSQDRVEGGVITYEHADVKKTIMYFLKDCEKPPRIGERVRFDIYMVKRNKECIAVNVQQVSLHQQQQQQQQQLHLNQSNAGANINQNDQLGGLSNGISSSSSNASLQNGYVMHGSPGGSTSSVGSNNPVHLDEFKMENNNHAGSDAGQVYRGFIAVMKENFGFIETLSHDEEVFFHFSNYMGNPNWLELGQEVEYTLARNGNTSVSGNCLPAENVRMLPKNSIPQPAVLETTHNGVVARPLRCINPDQQEYAGLIEILDELRTTVISQHEFGITSLVNKRDLLQKGDLVSFRIDESGRAACVNAVRQKKRATVDSIKGQFGFLNFEVEDGKKLFFHMSEVQGNTVALHPGDTVEFSVVTNQRNGKSSACNVLKINDRPDRLISRLKLNGDDTVPRLILIRAPKGPQGKGFSVLARHPRIPGNLVE
MAPPIT interaction score (Sxl): 1.51

B4: shv (protein)
chain: MQLIKCLVIIQLSLLLVEESFAGRDFYKILNVKKNANTNEVKKAYRRLAKELHPDKNKDDPDASTKFQDLGAAYEVLSNPDKRKTYDRCGEECLKKEGMMDHGGDPFSSFFGDFGFHFGGDGQQQDAPRGADIVMDLYVSLEELYSGNFVEIVRNKPVTKPASGTRKCNCRQEMVTRNLGPGRFQMIQQTVCDECPNVKLVNEERTLEIEVEQGMVDGQETRFVAEGEPHIDGEPGDLIVRVQQMPHPRFLRKNDDLYTNVTISLQDALVGFSMEIKHLDGHLVPVTREKVTWPGARIRKKGEGMPNFENNNLTGNLYITFDVEFPKKDLTEEDKEALKKILDQSSINRIYNGL
MAPPIT interaction score (Sod3; MAPPIT configuration: N-N, pair source set: Curagen_high_conf): 0.367

B5: Zpr1 (protein)
chain: MSTVSDPNSSNPPESAGNIRPEPIFREINAEQTDEIVEVESACMNCFETGVTRLLPTKIPFFREVVLMSFKCDHCGHINNEMQSASEIQKSGIRIELRVQSVADLNRRVVRSDNSSISIPEIELEIPVQSQKGEVTTVEGIIERTIAGLSQDQEKRRIDHPETAASIEKYIERLHRLKEVTTPFQVLLEDISGNSFIENPLAPAADPQLKTSYFTRSQQQNEQLGLYEQNHEEQHLLKPIAEDSWPIENLHGEVLQFPTNCPSCQAPCETNMKLTNIPHFKEVVIMATVCGACGHKTNEVKSGGGVEAQGVRFRVQIASREDLTRDVLKSETCSMSIPELDLEVGPHALCGRFTTVEGLLVAMRDQLDGTLFHDSADDATKQQMQRFLDTFEDVMNLKRVITLVLEDPAGNTYVQSLSDDDSEPDDKLTVERYDRSYEDNEDLGLNDMKTEGYEEKA
MAPPIT interaction score (Swt1): -0.39

B6: dre4 (protein)
chain: MSSFVLDKEAFVRRVKRLYTEWRAPSIGHDDALRNLDCIMSIVGVEEDVMYSKSMALQLWLLGYELTDTISVFCSDAVYFLTSKKKIEFLKQTQNITEEGFPEINLLVRDRTDKDQGNFEKLIKALQNSKKGKRLGVFAKDAYPGEFSEAWKKSLTASKFEHVDISTIIAYLMCPKDESEINNIRKASLVSMDIFNKYLKDEIMDIIDSDRKVKHNKLSDGCEAAIGEKKYTSGLDPRLLDMAYPPIIQSGGAYSLKFSAVADKNPLHFGVIVCSLGARYKSYCSNISRTFLVNPTEAMQENYTFLVSVQEEILKLLVPGTKLCDVYEKTLDFVKKEKPSMVDNLPKSFGFAMGLEFRENSIVIGPKCQALLKKNMVFNLHVGISNLTNPEATDKEGKNYALFIGDTVLVGEQSPASVMTPSKKKIKNVGIFIKDDSDEEDVDDKKTAKEDQGTEILGRSKRNAVLESKLRNEINTEEKRKEHQRELAQQLNERAKDRLARQGNSKEVEKVRKNTVSYKSISQMPREPEVKELKLYVDKKYETVIMPVFGIQVPFHISTIKNISQSVEGEYTYLRINFFHPGATMGRNEGGLYPQPEATFVKEVTYRSSNVKEHGEVGAPSANLNNAFRLIKEVQKRFKTREAEEREKEDLVKQDTLILSQNKGNPKLKDLYIRPNIVTKRMTGSLEAHSNGFRYISVRGDKVDILYNNIKSAFFQPCDGEMIILLHFHLKYAIMFGKKKHVDVQFYTEVGEITTDLGKHQHMHDRDDLAAEQAERELRHKLKTAFKSFCEKVETMTKSVVEFDTPFRELGFPGAPFRSTVTLQPTSGSLVNLTEWPPFVITLDDVELVHFERVQFHLRNFDMIFVFKEYNKKVAMVNAIPMNMLDHVKEWLNSCDIRYSEGVQSLNWQKIMKTITDDPEGFFEQGGWTFLDPESGSEGENETAESEEDEAYNPTDAESDEESDEDSEYSEASEDSEESDEDLGSDEESGKDWSDLEREAAEEDRNHDYAADDKPRNGKFDSKKHGKSSKHSPSKSSKDKYNSRDKHHSSSSSGNKSSSKDKDRKRSRDDSRDNGHKSKKSRH
MAPPIT interaction score (Ssrp): 0.759

B7: l(2)34Fc (protein)
chain: MFRLLVLAACLAISVHAYSDGAPKAACRDLTPQHGAKLQVTKPPYSISGPSHVRSDQKLTLTLGGDEFLGFMIQARDGQNRVVGQFQVVDSVHSQTLDCSGKDDTITHLSAQKGKPLTGITFDWIPPAGYKGNVKFMATVVQTGFVYWVGRVTKDIDVE
MAPPIT interaction score (Sms): 0.335

B8: Hsp67Bc (protein)
chain: MPDIPFVLNLDSPDSMYYGHDMFPNRMYRRLHSRQHHDLDLHTLGLIARMGAHAHHLVANKRNGELAALSRGGASNKQGNFEVHLDVGLFQPGELTVKLVNECIVVEGKHEEREDDHGHVSRHFVRRYPLPKEFDSDAIVSTLSEDGVLNITVPPLVSKEELKERIIPIKHVGPSDLFQNGNGHKEAGPAASASEPEAK
MAPPIT interaction score (SmydA-8): -0.475

B9: noc (protein)
chain: MVVLEGGGGVVTIGNNQYLQPDYLAPLPTTMDAKKSPLALLAQTCSQIGADSSAVKPLLAMDKNKTKPGACSSSSNSSSSSGSAEISAAKSPSGQAKSPKSSTPISSTATSASLSNTSTGEIKLAFKPYETNVLSHQNQNSFKSSSSLDAEPTRPSSKNSSSAQERVPSRSKSNATPTDGGKAEISAHDSSSSRKTVSPSGSSQRGASPIVRSGMEVLNNANGTAQHPKEMSSMAAAAAAAAAAYKAAGPYGLNPLSALCCPPGMEQHANPAFRPPFAGGFSHHHAAMLAVAANGGYPGGAPGGGPAGQPNPYISYQRIKTPAGGEAIVPVCKDPYCQGCPYSAHTQQMLMGAPCPAGCTQCEHQKYGLAMASAAGLPPAHPYSQAAAAAAANAAAARSAPYVCSWVVGDAYCGKRFQTSDELFSHLRTHTGNLSDPAAAAAALAQSQAQSLLGTLFPPSALRAGYPTPPLSPMSAAAAAARYHPYAKPPPGALAGGPSPFGAAGAFNPAAAAAAAALGPYYSPYAMYGQRMGAAHQ
MAPPIT interaction score (Sod3; MAPPIT configuration: N-N, pair source set: Lit-BS-16): 0.758

B10: rux (protein)
chain: MSAPEEHKETPLEVIHEFINGVDDGTIRRDLGEDCILSFYSRNVRGAKAITGFLRNQLTMRYKHEGFEEAAQIEWGDELLLKARFGRSFDSERRRIYEEKERTGTTLHVRPESDDEEVNEKFSSTLITPPRPSSYNLNSLKYVEACGLLNKRNEHIYGGLDMGESCAVHLTLGYRSTFLPGGQVSGFEICLAVYDRGLTSLKRSTLIPPLCSISFARRASARCNPTTDDEEDTEEDSTPPTARRCVRRTLFTEENTQKEEDADFIPVVEQEQPAPQEQPAPQQAEETGEVVIPVDISTALKTTNFSSCTPRKRQQATNGNEVVRKRATGPRRMRF
MAPPIT interaction score (Slh): -0.123

B11: Drs (protein)
chain: MMQIKYLFALFAVLMLVVLGANEADADCLSGRYKGPCAVWDNETCRRVCKEEGRSSGHCSPSLKCWCEGC
MAPPIT interaction score (Sod3; MAPPIT configuration: N-C, pair source set: screen_4): 1.45

B12: Gem2 (protein)
chain: MQHEPEDQTFQLQALEICEPDSSFDPQKPPESGEEYLMHMFYERKRCPAVVTKRSSKIRNNTGNTTLEMLDNPELPPFKCLLPTPEWRDEQVKSFQAARSQVLVLRKELANNNYDQSGEPPLTSDQEKWKEFCRNQQPLLSTLLHLTQNDLELLLEMLSKWLQDPNTTVDLLHDVWLARWLYATLVCLHLPLEPHVFSTLRYIARTCIHLRNQLKEDEVQRAAPYNLLLTLTVQVFAQNDFKDYI
MAPPIT interaction score (Smn): 2.73

B13: Dysb (protein)
chain: MFGNLKKKLSSAIQEGLVISENLQQQYRQRVSSGNSGSSQASGITTPISPLGLNESLSSSRSSSLSLSAPFQLTDGVPSHLNVAAGCSLLAKYEDDWQQIHGANEKNAEKAAQIANQISGIQDQASHQHRIMSELNSSLAGIPTLIAQLQNSSQVLNSLEEMGKQLEIELEKLEDLREECELQEFILEQQFQLSRHKQKKLNELEQYRQQIAQKHQSKIKDQEQTLLKLQRERQAVFDDAFREDMEEYKQRGQLTKIQTTSNKLALEEVVLEANEVETKDALEQFLNG
MAPPIT interaction score (Snapin): 3.8 (active)
